Measurements: the supplement of paper PMC10849652
About 7,900 targets were measured; listed, in parts, are those with a hit and a random draw of the rest. About 0.6% of all pairs of compound and target were hits. Unmarked numbers belong to inactive results.

compound: c1cn2cc(-c3ccc4cn[nH]c4c3)nc(Nc3ccc(N4CCOCC4)cc3)c2n1 [entospletinib]; experiment: log2 fold change, soluble protein after heating vs DMSO (PISA); higher = thermal stabilisation; K562 cells, 10 uM, 30 min; active = over 0.2 and 3.5 SD of the protein, either way, in both replicates (recomputed)
How it was run: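 K562 cells at 2×10^6 cells/mL were given 10 μM compound for 30 min. Aliquots then went through 3 min of heating across 48°C-58°C, were pooled, and were extracted in PBS with 0.5% NP-40 at 4°C, and the supernatant after 21,000xg for 90 min was quantified by TMTpro 16plex LC-MS/MS with channel sums equalised. Thermal stability relative to control samples, from duplicates, is given as log2 fold change.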

Chain of UniProt Q9BTY2 (Q9BTY2 whole entry, looked up): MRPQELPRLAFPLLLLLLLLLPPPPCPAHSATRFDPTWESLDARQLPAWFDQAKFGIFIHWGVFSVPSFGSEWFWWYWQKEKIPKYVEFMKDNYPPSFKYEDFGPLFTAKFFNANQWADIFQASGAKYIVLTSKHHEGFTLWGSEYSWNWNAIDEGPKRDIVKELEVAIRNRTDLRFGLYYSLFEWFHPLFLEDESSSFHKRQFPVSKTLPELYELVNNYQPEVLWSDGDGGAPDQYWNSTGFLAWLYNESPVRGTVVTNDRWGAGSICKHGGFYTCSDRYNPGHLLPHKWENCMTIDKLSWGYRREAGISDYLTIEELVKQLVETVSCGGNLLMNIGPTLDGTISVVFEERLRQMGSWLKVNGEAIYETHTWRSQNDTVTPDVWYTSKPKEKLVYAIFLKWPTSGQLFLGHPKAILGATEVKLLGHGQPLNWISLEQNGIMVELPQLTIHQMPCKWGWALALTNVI
Chain of UniProt Q70Z53 (Q70Z53 whole entry, looked up): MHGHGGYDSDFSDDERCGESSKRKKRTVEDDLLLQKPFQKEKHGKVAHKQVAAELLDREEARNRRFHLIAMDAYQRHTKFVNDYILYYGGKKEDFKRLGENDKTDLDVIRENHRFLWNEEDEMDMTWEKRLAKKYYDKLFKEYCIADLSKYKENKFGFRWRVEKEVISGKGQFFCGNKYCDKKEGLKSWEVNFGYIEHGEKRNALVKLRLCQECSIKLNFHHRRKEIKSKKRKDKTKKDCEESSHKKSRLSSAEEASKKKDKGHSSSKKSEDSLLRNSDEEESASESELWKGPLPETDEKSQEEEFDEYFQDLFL
Chain of UniProt Q6Y7W6 (Q6Y7W6 whole entry, looked up): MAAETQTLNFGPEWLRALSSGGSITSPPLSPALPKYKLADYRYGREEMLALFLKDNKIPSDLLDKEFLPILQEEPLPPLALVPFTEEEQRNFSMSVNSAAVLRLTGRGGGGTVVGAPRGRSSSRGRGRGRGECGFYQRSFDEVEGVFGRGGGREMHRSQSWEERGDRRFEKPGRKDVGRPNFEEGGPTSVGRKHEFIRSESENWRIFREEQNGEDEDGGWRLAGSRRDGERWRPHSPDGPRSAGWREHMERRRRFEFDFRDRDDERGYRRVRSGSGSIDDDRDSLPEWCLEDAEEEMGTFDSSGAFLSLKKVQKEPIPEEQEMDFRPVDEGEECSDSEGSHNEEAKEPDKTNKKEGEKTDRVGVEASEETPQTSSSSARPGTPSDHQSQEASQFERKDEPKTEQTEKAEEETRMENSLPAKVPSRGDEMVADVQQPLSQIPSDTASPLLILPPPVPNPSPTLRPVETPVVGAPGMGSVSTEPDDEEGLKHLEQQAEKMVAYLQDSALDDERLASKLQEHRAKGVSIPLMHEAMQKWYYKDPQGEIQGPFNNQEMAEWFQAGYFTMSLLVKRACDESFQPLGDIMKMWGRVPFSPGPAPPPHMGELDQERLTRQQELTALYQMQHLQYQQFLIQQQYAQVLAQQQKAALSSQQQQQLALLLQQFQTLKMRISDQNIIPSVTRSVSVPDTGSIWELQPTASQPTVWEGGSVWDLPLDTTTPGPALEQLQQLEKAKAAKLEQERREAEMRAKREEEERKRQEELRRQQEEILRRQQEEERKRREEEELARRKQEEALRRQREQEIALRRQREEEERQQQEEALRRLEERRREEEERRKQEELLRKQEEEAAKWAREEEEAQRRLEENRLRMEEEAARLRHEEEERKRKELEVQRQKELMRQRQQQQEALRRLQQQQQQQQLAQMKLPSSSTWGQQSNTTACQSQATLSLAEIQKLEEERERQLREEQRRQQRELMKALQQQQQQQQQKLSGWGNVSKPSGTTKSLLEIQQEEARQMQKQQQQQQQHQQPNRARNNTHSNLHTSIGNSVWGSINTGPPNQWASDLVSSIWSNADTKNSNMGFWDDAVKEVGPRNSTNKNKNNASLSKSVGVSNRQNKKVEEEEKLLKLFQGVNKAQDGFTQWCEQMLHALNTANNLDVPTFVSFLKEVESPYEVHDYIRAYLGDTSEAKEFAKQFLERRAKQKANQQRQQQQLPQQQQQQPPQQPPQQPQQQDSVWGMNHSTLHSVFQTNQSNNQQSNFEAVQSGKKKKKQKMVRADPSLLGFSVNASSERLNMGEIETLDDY
Chain of UniProt Q9HCG7 (Q9HCG7 whole entry, looked up): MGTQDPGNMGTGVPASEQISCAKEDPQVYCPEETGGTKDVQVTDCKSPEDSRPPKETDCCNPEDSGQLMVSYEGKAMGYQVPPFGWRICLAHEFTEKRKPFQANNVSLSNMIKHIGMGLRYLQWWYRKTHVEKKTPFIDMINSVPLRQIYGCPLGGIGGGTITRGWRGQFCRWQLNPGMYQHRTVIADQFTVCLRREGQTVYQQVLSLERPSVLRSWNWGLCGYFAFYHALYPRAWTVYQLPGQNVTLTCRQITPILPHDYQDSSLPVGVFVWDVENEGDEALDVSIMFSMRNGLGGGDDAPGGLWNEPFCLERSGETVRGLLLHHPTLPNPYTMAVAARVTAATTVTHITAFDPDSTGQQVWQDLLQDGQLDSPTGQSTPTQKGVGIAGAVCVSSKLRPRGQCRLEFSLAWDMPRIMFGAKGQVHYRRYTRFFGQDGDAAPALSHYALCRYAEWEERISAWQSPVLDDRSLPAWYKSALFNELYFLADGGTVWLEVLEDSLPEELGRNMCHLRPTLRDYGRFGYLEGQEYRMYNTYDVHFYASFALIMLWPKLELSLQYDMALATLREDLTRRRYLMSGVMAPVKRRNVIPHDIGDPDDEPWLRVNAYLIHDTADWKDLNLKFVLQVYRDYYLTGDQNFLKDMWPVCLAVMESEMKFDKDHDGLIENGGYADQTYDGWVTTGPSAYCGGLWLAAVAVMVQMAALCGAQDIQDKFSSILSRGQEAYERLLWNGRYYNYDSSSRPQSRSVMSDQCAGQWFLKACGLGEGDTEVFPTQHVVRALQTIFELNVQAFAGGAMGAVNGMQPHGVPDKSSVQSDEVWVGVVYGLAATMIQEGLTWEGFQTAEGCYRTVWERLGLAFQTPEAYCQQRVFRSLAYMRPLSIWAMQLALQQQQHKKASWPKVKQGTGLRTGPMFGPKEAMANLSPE
Chain of UniProt P31150 (P31150 whole entry, looked up): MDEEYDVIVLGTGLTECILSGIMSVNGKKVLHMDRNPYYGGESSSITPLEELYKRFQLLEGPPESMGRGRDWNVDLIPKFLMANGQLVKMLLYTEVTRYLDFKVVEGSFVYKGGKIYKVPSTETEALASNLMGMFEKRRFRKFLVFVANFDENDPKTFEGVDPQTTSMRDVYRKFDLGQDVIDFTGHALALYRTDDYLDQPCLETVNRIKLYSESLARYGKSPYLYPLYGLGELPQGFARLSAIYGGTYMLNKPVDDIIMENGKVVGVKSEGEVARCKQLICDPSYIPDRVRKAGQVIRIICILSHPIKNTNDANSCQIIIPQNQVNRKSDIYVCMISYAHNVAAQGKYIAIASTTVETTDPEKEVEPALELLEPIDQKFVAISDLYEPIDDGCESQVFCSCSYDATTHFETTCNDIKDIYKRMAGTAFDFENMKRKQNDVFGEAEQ
Chain of UniProt P07686 (P07686 whole entry, looked up): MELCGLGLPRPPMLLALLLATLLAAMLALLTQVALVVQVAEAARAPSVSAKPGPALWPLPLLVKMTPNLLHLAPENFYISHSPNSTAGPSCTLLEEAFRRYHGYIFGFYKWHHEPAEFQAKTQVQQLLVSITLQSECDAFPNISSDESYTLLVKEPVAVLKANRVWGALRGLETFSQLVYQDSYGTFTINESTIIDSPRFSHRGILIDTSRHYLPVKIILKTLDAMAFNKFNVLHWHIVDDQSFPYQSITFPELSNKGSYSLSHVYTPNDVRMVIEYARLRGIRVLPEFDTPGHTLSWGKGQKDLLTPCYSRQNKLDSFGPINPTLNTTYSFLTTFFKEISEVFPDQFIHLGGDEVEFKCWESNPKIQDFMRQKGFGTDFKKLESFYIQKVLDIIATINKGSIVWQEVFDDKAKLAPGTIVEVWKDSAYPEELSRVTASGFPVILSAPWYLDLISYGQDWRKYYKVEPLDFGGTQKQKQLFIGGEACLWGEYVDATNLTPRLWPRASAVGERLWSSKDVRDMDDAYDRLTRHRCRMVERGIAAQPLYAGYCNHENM
Chain of UniProt Q10471 (Q10471 whole entry, looked up): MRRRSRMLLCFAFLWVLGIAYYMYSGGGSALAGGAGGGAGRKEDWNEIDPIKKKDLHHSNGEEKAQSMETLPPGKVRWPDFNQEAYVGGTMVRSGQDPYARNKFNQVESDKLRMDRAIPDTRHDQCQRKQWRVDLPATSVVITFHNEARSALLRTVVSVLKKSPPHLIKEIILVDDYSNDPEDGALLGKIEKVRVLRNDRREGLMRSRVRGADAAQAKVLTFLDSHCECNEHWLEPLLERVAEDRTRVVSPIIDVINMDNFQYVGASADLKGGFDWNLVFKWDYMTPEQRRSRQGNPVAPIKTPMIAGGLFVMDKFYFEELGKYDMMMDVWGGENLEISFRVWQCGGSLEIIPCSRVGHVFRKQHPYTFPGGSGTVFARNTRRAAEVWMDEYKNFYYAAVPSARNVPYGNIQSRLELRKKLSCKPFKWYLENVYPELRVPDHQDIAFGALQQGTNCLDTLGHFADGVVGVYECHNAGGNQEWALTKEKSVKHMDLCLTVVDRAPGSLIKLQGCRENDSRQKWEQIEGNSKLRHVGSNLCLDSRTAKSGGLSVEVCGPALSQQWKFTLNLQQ
Chain of UniProt O00165 (O00165 whole entry, looked up): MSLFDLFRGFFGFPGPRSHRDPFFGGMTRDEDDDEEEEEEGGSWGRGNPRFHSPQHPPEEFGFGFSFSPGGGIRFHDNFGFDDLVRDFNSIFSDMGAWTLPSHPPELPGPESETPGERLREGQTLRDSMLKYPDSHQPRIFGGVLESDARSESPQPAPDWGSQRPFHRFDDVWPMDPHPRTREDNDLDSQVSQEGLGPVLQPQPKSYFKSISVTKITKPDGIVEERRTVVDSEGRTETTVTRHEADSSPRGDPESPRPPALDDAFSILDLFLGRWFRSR
Chain of UniProt P0C0S5 (P0C0S5 whole entry, looked up): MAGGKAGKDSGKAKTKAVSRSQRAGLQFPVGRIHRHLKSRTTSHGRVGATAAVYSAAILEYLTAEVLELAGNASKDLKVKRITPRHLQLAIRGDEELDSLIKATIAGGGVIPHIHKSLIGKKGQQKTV

In order of rising log2 fold change:
1. FCF1 (UniProt Q9Y324)  -0.269
2. GBA2 (UniProt Q9HCG7)  -0.108
3. FOXO3 (UniProt O43524)  -0.107
4. HIST2H3A (UniProt Q71DI3)  -0.078
5. HHEX (UniProt Q03014)  -0.076
6. FBXO6 (UniProt Q9NRD1)  -0.055
7. GALNT2 (UniProt Q10471)  -0.041
8. HIP1 (UniProt O00291)  -0.04
9. HEXB (UniProt P07686)  -0.026
10. GIGYF2 (UniProt Q6Y7W6)  -0.02
11. FUCA2 (UniProt Q9BTY2)  -0.016
12. GALNT4 (UniProt Q8N4A0)  -0.015
13. GABPA (UniProt Q06546)  -0.01
14. FRA10AC1 isoform 3 (UniProt Q70Z53)  -0.003
15. H2AZ1 (UniProt P0C0S5)  -0.001
16. GNS (UniProt P15586)  0.002
17. FANCD2 isoform 1 (UniProt Q9BXW9)  0.002
18. FAM91A1 (UniProt Q658Y4)  0.009
19. GINS2 (UniProt Q9Y248)  0.012
20. GCLM (UniProt P48507)  0.012
21. HP1BP3 (UniProt Q5SSJ5)  0.014
22. HOOK3 (UniProt Q86VS8)  0.025
23. HAX1 (UniProt O00165)  0.028
24. GNL1 (UniProt P36915)  0.028
25. GDI1 (UniProt P31150)  0.032
26. GTF3A (UniProt Q92664)  0.033
27. GSTM4 (UniProt Q03013)  0.036
28. GNB2 (UniProt P62879)  0.038
29. GTF2A1 (UniProt P52655)  0.051
30. GOLGB1 isoform 2 (UniProt Q14789)  0.058
31. HNRNPK isoform 2 (UniProt P61978)  0.064
32. GALC (UniProt P54803)  0.067
33. HIKESHI (UniProt Q53FT3)  0.088
34. HMGB3 (UniProt O15347)  0.097
35. FNTA (UniProt P49354)  0.111
36. HMGN2 (UniProt P05204)  0.111
37. GCC2 (UniProt Q8IWJ2)  0.144
38. GTF3C5 isoform 3 (UniProt Q9Y5Q8)  0.226
39. FOXK1 (UniProt P85037)  0.262
40. FECH isoform 2 (UniProt P22830)  0.471
